G9a block: blocks human histone lysine methyltransferase G9a; 350,000 tested, 8.8% active; G9a H3K9 monomethylation, AlphaScreen, 2 h; Potency, µM (top dose mostly 102 µM), hits mostly inhibitors; Q96KQ7; further: nearly all actives have a fitted effect of over 75% in size
Target sequence (Q96KQ7 913-1193 limits assumed): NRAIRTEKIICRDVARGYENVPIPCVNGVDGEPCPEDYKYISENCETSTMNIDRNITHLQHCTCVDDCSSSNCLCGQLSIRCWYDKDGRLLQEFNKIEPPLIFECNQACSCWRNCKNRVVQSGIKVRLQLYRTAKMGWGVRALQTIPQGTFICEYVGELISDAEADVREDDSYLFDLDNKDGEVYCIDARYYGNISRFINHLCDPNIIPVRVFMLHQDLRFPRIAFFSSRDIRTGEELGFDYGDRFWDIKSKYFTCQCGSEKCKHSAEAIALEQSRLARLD
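G9a (20 nM) preincubated 15 min RT with compounds, then 500 nM biotinylated H3K9 peptide and 20 uM SAM added; 2 h RT reaction. Monomethyl-H3K9 product detected by AlphaScreen with anti-H3K9me1 antibody, streptavidin donor and anti-rabbit IgG acceptor beads.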
TDP1 inh: TDP1 (human) enzyme inhibition | Q9NUW8 | recombinant TDP1, AlphaScreen DNA substrate cleavage | Potency, µM (titrated, usually from 130 µM), usual class: inhibitors | 350,000 tested, 0.28% active | AID 485290; further: nearly all actives have a fitted effect of over 40% in size
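Steps: enzyme plus compound, 15 min RT; add biotin/phosphotyrosine-FITC oligonucleotide (15 nM final), react 5 min; add donor/acceptor beads (10 ug/ml final), 10 min; read AlphaScreen. Tdp1 at 1 nM final.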
HP1b chromo inh: HP1-beta chromodomain-methylated histone interaction inhibition; Potency, µM (titrated, usually from 114 µM), actives largely listed as inhibitors; AlphaScreen HP1-beta / biotin-H3K9me3 peptide binding; P83916; 390,000 tested, 0.56% active; AID 540317; further: nearly all actives have a fitted effect of over 70% in size
Target sequence (P83916 whole entry, looked up): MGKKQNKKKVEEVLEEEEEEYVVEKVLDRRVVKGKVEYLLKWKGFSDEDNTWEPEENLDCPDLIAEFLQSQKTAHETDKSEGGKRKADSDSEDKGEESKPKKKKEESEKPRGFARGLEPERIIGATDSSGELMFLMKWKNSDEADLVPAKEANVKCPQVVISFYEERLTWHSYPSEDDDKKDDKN
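Compound inhibition of the preformed complex between 50 nM HP1-beta and 50 nM biotinylated H3K9me3 peptide was read by AlphaScreen. Buffer was PBS pH 7.4 with 0.01% Tween-20. Incubations ran 30 min at room temperature, with 10 ug/mL donor/acceptor beads.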
JMJD2A Tudor: inhibitors of human JMJD2A Tudor domain | O75164 | AlphaScreen JMJD2A-Tudor / H3K4me3 peptide binding | Potency, µM (titrated, usually from 114 µM), usual class: inhibitors | 390,000 tested, 4.4% active | AID 504339; further: nearly all actives have a fitted effect of over 50% in size
Sfp inh: blocks B. subtilis Sfp PPTase activity; Q9F4F7; Biochemical Sfp PPTase activity, qHTS; Potency, µM, actives largely listed as inhibitors; 310,000 tested, 3.5% active; AID 1490;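 further: the enzyme is Sfp with the accession as filed and its product quenches rhodamine fluorescence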
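Buffer: 50 mM Hepes-Na pH 7.6, 10 mM MgCl2, 0.01% Nonidet P-40, 0.01% BSA. Enzyme 15 nM, pre-exposed to compound 15 min; substrates then added and fluorescence change tracked over 30 min.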
BAZ2B inh: inhibitors of human BAZ2B bromodomain; Q9UIF8; AlphaScreen BAZ2B-H3K14Ac peptide displacement; Potency, µM (series often up to 114 µM), usual class: inhibitors; 360,000 tested, 4.4% active; AID 504333; further: nearly all actives have a fitted effect of over 60% in size
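Multi-concentration screen (max 110 uM) measuring displacement of acetylated histone H3 peptide from BAZ2B by AlphaScreen, using 50 nM protein, 50 nM peptide and 10 ug/mL streptavidin donor plus Ni-chelate acceptor beads.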
Each line names hits and unclear results; the compound was inactive in the other large screens; ! = not confirmed by another sample. Sampled rows, rich in hits. Any-hit rate of the full collection: about 12%. The call rests on the fitted dose curve; in most records, active means well fitted curve in the direction sought with a large enough effect; inconclusive means small, poorly fitted or top-dose-only effect, or another doubt; inactive means no such curve, though single readings can be large; an effect the other way counts as inactive or inconclusive.

CN(CCc1ccccc1)C(=O)c1ccc(NC(=O)Cc2ccc(NC(=O)C3CCN(C(=O)C4CCC4)CC3)cc2)cc1	none (no result: G9a block, TDP1 inh, Sfp inh, BAZ2B inh)
Cc1nc2ccccn2c1C(=O)N/N=C/c1ccccc1	none (no result: TDP1 inh)
O=C(OCc1cc2ccccc2[nH]c1=O)c1cccc([N+](=O)[O-])c1	none
CN1CCCc2cc(C=O)ccc21	none
CN(C)c1ncc2nc(-c3cc(F)cc(F)c3)c(=O)n(Cc3cccs3)c2n1	none (no result: TDP1 inh, HP1b chromo inh, JMJD2A Tudor, BAZ2B inh)
CNC(=O)c1sc(-c2cccnc2)nc1C	none
OC(CNC1CCCCCC1)COc1cccc2ccccc12 (centres undefined)	G9a block 45µM, JMJD2A Tudor 3.5µM, BAZ2B inh inconclusive (no result: TDP1 inh)
Cc1cc(C)cc(NC(=O)C(OC(=O)C2=COCCO2)c2ccccc2)c1 (centres undefined)	G9a block 25µM
O=C(c1ccccc1)C(Sc1ncn[nH]1)c1ccccc1 (centres undefined)	G9a block 5.62µM, JMJD2A Tudor 79.4µM, Sfp inh 79.4µM
CCc1ccc(NC(=O)C2CCCN2S(=O)(=O)c2ccc3c(c2)C(C)(C)C(=O)N3C)cc1 (centres undefined)	none (no result: G9a block, TDP1 inh)
CCCCCC(=O)Nc1cc(S(=O)(=O)O)cc2cc(S(=O)(=O)O)cc(O)c12	HP1b chromo inh 1.4µM, JMJD2A Tudor 1.1µM (no result: G9a block, TDP1 inh, Sfp inh, BAZ2B inh)
N#CCSC1=Nc2ccccc2C2=NC(CCC(=O)N3CCN(c4ccccc4)CC3)C(=O)N12 (centres undefined)	G9a block 45µM, Sfp inh inconclusive, BAZ2B inh inconclusive
Fc1ccc(CNc2ccccn2)cc1	none (no result: G9a block)
CC(OC(=O)CSc1ccc(F)cc1)C(=O)NC1(C#N)CCCCC1 (centres undefined)	none (no result: G9a block)
CCn1c(SCC(=O)N/N=C/C(C)=C/c2ccco2)nnc1-c1ccccc1	JMJD2A Tudor inconclusive, BAZ2B inh inconclusive (no result: TDP1 inh)
CNCc1ccccc1Sc1cc(O)ccc1O	G9a block 1µM, HP1b chromo inh 10µM, JMJD2A Tudor 17.8µM, Sfp inh 22.4µM, BAZ2B inh 35.5µM
Cc1cccc(C(=O)Nc2ccc(C(=O)N3CCCCC3C)cc2)c1 (centres undefined)	none
CCOc1cc(-c2nnc(SCC(=O)NCc3ccc(C)cc3)nc2-c2ccc(OC)c(OCC)c2)ccc1OC	G9a block 10µM, BAZ2B inh 56µM (no result: Sfp inh)
O=C(c1ccc(=O)[nH]c1)N1CCN(S(=O)(=O)c2ccccc2)CC1	none
CCN1C(=O)N[C@H](c2ccc(Br)cc2)C(C(C)=O)=C1C	G9a block 45µM, Sfp inh 89µM!
CC(C)c1ccc(N2C(=O)N(Cc3ccccc3Cl)c3ccccc3S2(=O)=O)cc1	none (no result: Sfp inh)
CC(C)N1CCN(C2CSCCSC2)CC1CCO (centres undefined)	G9a block inconclusive
O=[N+]([O-])c1cccc(/C=N/n2cnnc2)c1O	none
COc1cccc(NC2c3ccccc3C(=O)N2Cc2ccco2)c1 (centres undefined)	G9a block 50µM, JMJD2A Tudor inconclusive, Sfp inh inconclusive
Nc1scc2c(C(=O)N/N=C/c3ccc(Cl)cc3)nn(-c3ccccc3)c(=O)c12	G9a block inconclusive, JMJD2A Tudor 45µM, Sfp inh 14µM, BAZ2B inh inconclusive (no result: TDP1 inh)
Cc1ccc(NC(=O)c2cc3c(=O)n(Cc4cccnc4)ccc3nc2C)cc1F	none (no result: Sfp inh)
Cc1ccc(NS(=O)(=O)c2ccc(NC(=O)c3ccccc3C(=O)O)cc2)cc1C	none (no result: G9a block, TDP1 inh, Sfp inh, BAZ2B inh)
CCCCc1ccc(N=N/C(C(=O)Nc2ccc(NC(C)=O)cc2OC)=C(/C)O)cc1	G9a block 35µM, JMJD2A Tudor inconclusive, BAZ2B inh inconclusive
Cc1ccc(C2=NN=C(NC(=O)CSc3nnc4c5ccccc5n(C)c4n3)SC2)cc1	G9a block 45µM, JMJD2A Tudor inconclusive
CCOc1ccc(NC(=O)c2ccc(NC(=O)c3cn4c5c(c(N6CCN(C)CC6)c(F)cc5c3=O)OCC4C)cc2)cc1 (centres undefined)	G9a block 50µM
Cc1ccccc1N1CCN(Cc2c[nH]c3ccccc23)CC1	G9a block 32µM, HP1b chromo inh inconclusive, JMJD2A Tudor 5µM, BAZ2B inh inconclusive
CCN1C(=O)/C(=C/c2cn(-c3ccccc3)nc2-c2cccnc2)SC1=S	none (no result: G9a block, TDP1 inh, Sfp inh, BAZ2B inh)
COCCn1c(=O)c(-c2ccc(Cl)cc2)nc2cnc(N3CCOCC3)nc21	none (no result: TDP1 inh, HP1b chromo inh, JMJD2A Tudor, BAZ2B inh)
CC(=O)Nc1ccc(NC(=O)CSc2ccc(-c3ccc4c(c3)OCO4)nn2)cc1	G9a block 7.9µM
CNC(=O)/C=C1\NC(C)(C)Cc2ccccc21	Sfp inh 50.1µM
COC(=O)N1CCC2(CCN(Cc3ccc(C#N)cc3)CC2)CC1	none (no result: TDP1 inh, HP1b chromo inh, JMJD2A Tudor, BAZ2B inh)
Cc1cc(OCc2nc3ccccc3s2)ccc1N	G9a block 10µM, HP1b chromo inh inconclusive, JMJD2A Tudor inconclusive, Sfp inh 20µM, BAZ2B inh 39.8µM (no result: TDP1 inh)
S=C(NCCc1ccccc1)Nc1ccc(Nc2ccccc2)cc1	HP1b chromo inh 11.2µM, JMJD2A Tudor 17.8µM, BAZ2B inh 8.91µM (no result: G9a block)
Cc1cc2nnc(SC3CCCCN(C(=O)c4ccc(F)cc4)C3=O)n2c2ccccc12 (centres undefined)	G9a block 39.8µM, JMJD2A Tudor inconclusive
COC(=O)CN1C(C(=O)c2ccccc2)=C(OC(=O)c2ccccc2)c2ccccc2S1(=O)=O	JMJD2A Tudor inconclusive, BAZ2B inh inconclusive (no result: Sfp inh)
Cc1cc(C(=O)O)ccc1N=Cc1c(O)ccc2ccccc12	G9a block 2.5µM, JMJD2A Tudor inconclusive (no result: TDP1 inh)
COc1cccc(Cn2c(=O)c3[nH]cnc3n(-c3ccccc3C)c2=O)c1	G9a block 70.8µM
Cc1nc(CNC(=O)CC2C(=O)NCCN2Cc2ccc(F)cc2)cs1 (centres undefined)	G9a block 50µM
Cc1ccc(-c2cc(-c3ccc(F)cc3)c(C#N)c(N)n2)o1	G9a block 8.9µM, JMJD2A Tudor 40µM, Sfp inh inconclusive
CCCCn1c(=O)nc2n(-c3ccc(F)cc3)c3ccccc3cc-2c1=O	G9a block inconclusive (no result: Sfp inh)
CCOc1ccc(S(=O)(=O)N(CC(=O)NC2CCCC2)c2ccc(F)cc2)cc1	none (no result: G9a block, TDP1 inh, Sfp inh, BAZ2B inh)
O=C(Oc1ccccc1C(=S)N1CCOCC1)c1ccccc1	G9a block 44.7µM
COc1cc(CNCc2cccnc2)ccc1OCC(=O)NC(C)(C)C	G9a block inconclusive
COc1ccc(-c2c3c(=O)n(C)c(=O)n(C)c3cn2Cc2cccnc2)cc1	G9a block 10µM
Cc1noc(C)c1C(=O)N1CCC2(CC1)CN(c1ccccc1)C2	none (no result: TDP1 inh, HP1b chromo inh, JMJD2A Tudor, BAZ2B inh)
CCN(C(=O)COC(=O)CCOc1ccccc1C)c1c(N)n(Cc2ccccc2)c(=O)[nH]c1=O	none (no result: G9a block, TDP1 inh, Sfp inh, BAZ2B inh)
O=C(C1=C(O)C(=O)N(CC2CCCO2)C1c1cccc(O)c1)c1ccco1 (centres undefined)	G9a block 44.7µM (no result: TDP1 inh)
Oc1[nH]c2ccccc2c1N=NC(=S)N1CCOCC1	G9a block 31.6µM, JMJD2A Tudor 7.08µM, BAZ2B inh 22.4µM
Cc1cccc(-n2c(SCC(=O)c3ccccc3)nnc2-c2ccc(Br)cc2)c1	none (no result: Sfp inh)

Screening data from PubChem BioAssay.
